Reference: PubChem BioAssay AID1159580 (chemical genetic matrix, 2015)
Hit rate of the full screen: of about 5,500 compounds, about 2,000 (36%) were called active. Another 18% or so got no clear call; they are omitted. Cut-off read from the data, not from the text of the source: active = normalized growth mostly below about 0.91 (no sharp cut-off); inconclusive = no clear call, values can overlap the other calls; inactive = mostly above about 0.92. Some of the results follow.

Assay: chemical genetic growth profiling, strain panel (AID 1159580);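 note: tested at 20 µM; growth read once vehicle control cultures reached saturation at 30 °C; 1 = growth at the plate median or of vehicle wells; lower values mean less growth of the strain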
Conditions: S. cerevisiae deletion strains, growth OD

Measured: normalized growth

CCCCC(=O)Oc1ccccc1C(=O)O
inactive: locus YAL021C, strain ccr4, hits give low values 0.989 | locus YAL026C, strain drs2, hits give low values 0.991 | locus YAL030W, strain snc1, hits give low values 0.989 | locus YBL061C, strain skt5, hits give low values 0.982 | locus YBR009C, strain hhf1, hits give low values 0.988 | locus YBR023C, strain chs3, hits give low values 0.993 | locus YBR171W, strain sec66, hits give low values 0.952 | locus YBR231C, strain swc5, hits give low values 0.989 | locus YBR279W, strain paf1, hits give low values 1 | locus YCL011C, strain gbp2, hits give low values 0.979 | locus YCL016C, strain dcc1, hits give low values 0.971 | locus YCL061C, strain MRC1, hits give low values 0.986 | locus YCL069W, strain vba3, hits give low values 0.996 | locus YCR088W, strain abp1, hits give low values 0.976 | locus YDL005C, strain med2, hits give low values 0.938 | locus YDL040C, strain nat1, hits give low values 0.989 | locus YDR001C, strain nth1, hits give low values 0.971 | locus YDR069C, strain doa4, hits give low values 0.986 | locus YDR137W, strain rgp1, hits give low values 0.963 | locus YDR159W, strain sac3, hits give low values 0.953 | locus YDR195W, strain ref2 0.981 | locus YDR297W, strain sur2, hits give low values 0.988 | locus YDR334W, strain swr1, hits give low values 0.994 | locus YDR335W, strain msn5, hits give low values 0.98 | locus YDR392W, strain spt3, hits give low values 0.997 | locus YEL003W, strain gim4, hits give low values 0.983 | locus YEL037C, strain rad23, hits give low values 0.984 | locus YEL061C, strain CIN8 (second series), hits give low values 0.982 | locus YER015W, strain faa2, hits give low values 0.991 | locus YER016W, strain bim1, hits give low values 0.977 | locus YER111C, strain swi4, hits give low values 0.938 | locus YER155C, strain BEM2 (second series), hits give low values 0.964 | locus YFR010W, strain ubp6, hits give low values 1 | locus YGL167C, strain pmr1, hits give low values 0.957 | locus YGL173C, strain kem1, hits give low values 0.981 | locus YGL227W, strain vid30, hits give low values 0.965 | locus YGL240W, strain doc1, hits give low values 0.971 | locus YGL253W, strain hxk2, hits give low values 0.989 | locus YHR013C, strain ard1, hits give low values 0.938 | locus YHR027C, strain rpn1, hits give low values 0.964 | locus YHR030C, strain SLT2, hits give low values 0.974 | locus YHR079C, strain IRE1, hits give low values 0.988 | locus YHR142W, strain chs7, hits give low values 0.962 | locus YJL092W, strain hpr5, hits give low values 0.971 | locus YJL095W, strain BCK1 (second series), hits give low values 0.955 | locus YJL095W, strain BCK1, hits give low values 0.989 | locus YJL115W, strain asf1, hits give low values 0.971 | locus YJL129C, strain trk1, hits give low values 0.946 | locus YJL154C, strain vps35, hits give low values 0.964 | locus YJL164C, strain tpk1, hits give low values 0.981 | locus YJL166W, strain qcr8, hits give low values 0.984 | locus YJR066W, strain TOR1, hits give low values 0.935 | locus YKL160W, strain elf1, hits give low values 0.962 | locus YKR026C, strain gcn3, hits give low values 0.986 | locus YKR091W, strain srl3, hits give low values 0.971 | locus YLL001W, strain dnm1, hits give low values 0.985 | locus YLL026W, hits give low values 0.983 | locus YLL041C, strain sdh2, hits give low values 0.986 | locus YLR027C, strain aat2, hits give low values 0.973 | locus YLR113W, strain HOG1, hits give low values 0.944 | locus YLR221C, strain rsa3, hits give low values 1.01 | locus YLR258W, strain gsy2, hits give low values 0.983 | locus YLR262C, strain YPT6 (second series), hits give low values 0.973 | locus YLR320W, strain mms22, hits give low values 0.996 | locus YLR342W, strain FKS1, hits give low values 0.979 | locus YLR357W, strain rsc2, hits give low values 0.96 | locus YLR370C, strain arc18, hits give low values 0.971 | locus YLR384C, strain iki3, hits give low values 0.956 | locus YML120C, strain ndi1, hits give low values 0.994 | locus YMR058W, strain fet3, hits give low values 0.979 | locus YMR125W, strain sto1, hits give low values 0.959 | locus YMR129W, hits give low values 0.98 | locus YMR205C, strain PFK2, hits give low values 0.981 | locus YMR231W, strain pep5, hits give low values 0.967 | locus YNL071W, strain lat1, hits give low values 1 | locus YNL183C, strain NPR1, hits give low values 0.936 | locus YNL209W, strain ssb2, hits give low values 0.974 | locus YNL248C, strain rpa49, hits give low values 0.959 | locus YNL322C, strain KRE1 (second series), hits give low values 0.944 | locus YNR049C, strain mso1, hits give low values 0.988 | locus YOR001W, strain rrp6, hits give low values 1.01 | locus YOR070C, strain gyp1, hits give low values 0.972 | locus YOR080W, strain dia2, hits give low values 0.956 | locus YOR083W, strain WHI5, hits give low values 0.927 | locus YOR106W, strain vam3, hits give low values 0.972 | locus YOR231W, strain MKK1, hits give low values 0.966 | locus YOR265W, strain rbl2, hits give low values 0.99 | locus YOR270C, strain vph1, hits give low values 0.96 | locus YOR290C, strain snf2, hits give low values 0.971 | locus YPL051W, strain arl3, hits give low values 0.994 | locus YPL078C, strain atp4, hits give low values 0.977 | locus YPL106C, strain sse1, hits give low values 0.953 | locus YPL240C, strain hsp82, hits give low values 0.976 | locus YPL256C, strain CLN2, hits give low values 0.953
